Results on 20 molecules are retold here after PubChem BioAssay AID485270 (The Scripps Research Institute Molecular Screening Center, 2010).

The campaign covered roughly 330,000 compounds. About 5,800 (1.8%) were called active. No stated cut-off is given here; in the data, active means inhibition mostly above about 38% (no sharp cut-off); inactive means mostly below about 40%. This excerpt belongs to a sample that is enriched for actives.

In this assay the target is Orexin/Hypocretin receptor type 1 (Homo sapiens) (UniProt O43613). Kind of assay: antagonists of human orexin 1 receptor (OX1R) (AID 485270).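 Further: 0% = agonist challenge alone and 100% = reference antagonist.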 Conditions: OX1R-expressing cells, FRET antagonist read-out; at 6.6 µM; hits give high values.
Orexin/Hypocretin receptor type 1 (Homo sapiens), sequence (O43613 whole entry, looked up): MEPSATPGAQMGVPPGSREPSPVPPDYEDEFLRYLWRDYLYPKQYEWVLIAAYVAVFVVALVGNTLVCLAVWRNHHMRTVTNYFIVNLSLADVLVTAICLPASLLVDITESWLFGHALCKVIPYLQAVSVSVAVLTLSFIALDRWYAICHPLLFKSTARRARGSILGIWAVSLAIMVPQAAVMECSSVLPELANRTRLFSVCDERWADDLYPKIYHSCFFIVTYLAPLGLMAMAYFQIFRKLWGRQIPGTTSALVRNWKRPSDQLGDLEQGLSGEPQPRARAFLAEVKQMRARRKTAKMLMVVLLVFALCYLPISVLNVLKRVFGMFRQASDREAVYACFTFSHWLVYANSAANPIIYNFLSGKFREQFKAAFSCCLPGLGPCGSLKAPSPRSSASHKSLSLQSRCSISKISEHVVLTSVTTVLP
Regarding `CC(=O)Nc1ccc(C(=O)C(Cc2ccccc2)N(C)C)cc1` (stereo not given), the inhibition (usually the drop in the measured response relative to a control, in per cent) is 4.57% (inactive).
With `CN1CCN(Cc2ccc(OC(F)(F)F)cc2)CC1` the figure was 2.95% (inactive); with `COc1ccccc1N=Nc1c(O)[nH]c(=S)[nH]c1=O`, 55.9% (active); with `Cc1nc2ccc(N3CCN(C)CC3)cc2nc1C`, 36.4% (inactive).
Take `O=C(Cc1ccccc1)N1CCN(C2CCCCCC2)CC1`: the inhibition was -3.88% (inactive).
Next, `CN1CCN(c2cc(N3CCNCC3)ccc2[N+](=O)[O-])CC1`: 61% (active).
As for `O=C(N/N=C/c1c(O)n(Cc2ccccc2)c(=O)[nH]c1=O)c1ccccc1`, the inhibition is 20.1% (inactive).
As for `COc1ccc2c(c1O)-c1cccc3c1[C@@H](C2)N(C)CC3`, the inhibition was 21.8% (inactive).
As to `O=c1[nH]c(CN2CC=C(c3ccccc3)CC2)nc2scc(-c3cccs3)c12`, the inhibition was 7.54% (inactive).
For `Cc1cccc2c(CCN)c[nH]c12`, the inhibition is 13.2% (inactive).
With `O=C1N=c2ccccc2=C/C1=C\c1c(O)[nH]c(=S)[nH]c1=O` the figure was 42.6% (inactive).
With `O=C(CSC1c2ccccc2-c2ccccc21)N/N=C/c1ccccc1` the figure was 53.4% (inactive); with `CN(c1ccccc1)c1ccc([N+](=O)[O-])c2nonc12`, 73.5% (active).
As for `CNC(=O)Nc1ccc(C(O)(C(=O)OC)C(F)(F)F)cc1` (stereo not given), the inhibition was 1.75% (inactive).
`CCN1CCN(c2ccc([N+](=O)[O-])cc2C#N)CC1`: the inhibition is 30.8% (inactive).
`O=C(N/N=C/c1c(O)n(C2CC2)c(=S)[nH]c1=O)c1ccccc1Cl`: the inhibition was 16.5% (inactive).
In the case of `CCOCCc1c(O)[nH]c(=S)[nH]c1=O`, the inhibition was -2.14% (inactive).
Next, `O=C(N/N=C/c1c(O)n(C2CC2)c(=S)[nH]c1=O)c1ccccc1`: 48.4% (active); `CCN(CC)c1ccc([N+](=O)[O-])c2cccnc12`: 28.8% (inactive); `COc1cccc(-c2nc3ccc(N4CCN(C)CC4)cc3[nH]2)c1`: 20.4% (inactive).
